In PubChem BioAssay (NCATS):
Records with an inconclusive call do not appear. A call without a number means that no potency is given here. Calls of active or inactive are those of the source. Calls come from the whole dose curve; as a rule, active = well fitted inhibition curve with a large enough effect; inconclusive = small, poorly fitted or top-dose-only effect; inactive = flat fitted curve, though single readings scatter.

Experiments:
Assay in all cases: qHTS profiling for inhibitors of Plasmodium falciparum proliferation (AID 504749); note: nearly all actives have a fitted effect of over 60% in size
Conditions in all cases: P. falciparum in erythrocytes, SYBR Green DNA, 72 h; series mostly up to 28.7 µM
DFO2036 = system: DFO2036
Summary of the method: (§1)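 Three-day growth assay of blood-stage parasites in erythrocytes (0.3% parasitemia, 2.5% hematocrit) at 37 C, 5% CO2, quantified by SYBR Green DNA staining after overnight detergent lysis.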

DIV14 = system: DIV14
Summary of the method: as §1

Dd2 = system: Dd2
Summary of the method: as §1

ECU = system: ECU
Summary of the method: as §1

FAB9 = system: FAB9
Summary of the method: as §1

HB3 = system: HB3
Summary of the method: as §1

ICS = system: ICS
Summary of the method: as §1

DIV17 = system: DIV17
Summary of the method: as §1

DIV30 = system: DIV30
Summary of the method: as §1

GB4 = system: GB4
Summary of the method: as §1
Potency is the fitted concentration of half-maximal effect.

Row | Compound | Potency (DFO2036) | Potency (DIV14) | Potency (Dd2) | Potency (ECU) | Potency (FAB9) | Potency (HB3) | Potency (ICS) | Potency (DIV17) | Potency (DIV30) | Potency (GB4)
1 | NCc1ccccc1Sc1ccccc1CO | inactive | 13.5 µM (active) | 10 µM (active) | inactive | inactive | inactive | 8.91 µM (active) |  |  | 
2 | O=C(Nc1ccc([N+](=O)[O-])cc1)Nc1ccc([N+](=O)[O-])cc1 | inactive |  |  | inactive | inactive |  | 2 µM (active) | inactive | inactive | inactive
3 | CCc1ccc(C(=O)C(C)CN2CCCCC2)cc1 (stereo unspecified) | inactive | inactive | inactive | inactive | inactive | inactive | inactive |  | inactive | inactive
4 | NC(N)=NN=C(/C=C/c1ccc([N+](=O)[O-])o1)/C=C/c1ccc([N+](=O)[O-])o1 | 11.2 µM (active) | 7.57 µM (active) | 2.82 µM (active) | 12.6 µM (active) |  | 2.24 µM (active) | 2 µM (active) | 7.57 µM (active) |  | 
5 | Cc1cc(CC(=O)O)c(C)n1-c1ccc(Cl)cc1 | inactive |  |  |  | inactive | inactive | 8.91 µM (active) | 16.9 µM (active) |  | 
6 | CCN(CC)CCOC(=O)C1(c2ccccc2)CCCC1 | inactive |  | 8.91 µM (active) | inactive | inactive | inactive |  |  | inactive | 
7 | C[N+]1(C)CCC(=C(c2ccccc2)c2ccccc2)CC1 | inactive |  | inactive | inactive |  |  |  |  | inactive | 
8 | CCCCNc1ccc(C(=O)OCCOCCOCCOCCOCCOCCOCCOCCOCCOC)cc1 | inactive |  | inactive | inactive | inactive | inactive | inactive | inactive | inactive | inactive
9 | CC(C)(C)NC[C@H](O)COc1cccc2c1CCCC2=O | inactive |  | inactive | inactive | inactive | inactive | inactive | inactive | inactive | 
10 | CC(=O)NCCCCCC(=O)O | inactive | inactive | inactive | inactive | inactive | inactive | inactive |  | inactive | inactive
11 | COc1cc([C@H]2Oc3cc([C@H]4Oc5cc(O)cc(O)c5C(=O)[C@@H]4O)ccc3O[C@@H]2CO)ccc1O | inactive |  | inactive | inactive | inactive | inactive | 8.91 µM (active) |  | 19 µM (active) | 
12 | CN(C)C(=O)Nc1ccc(Cl)c(Cl)c1 | inactive | 3.01 µM (active) |  | inactive | inactive |  |  | 4.78 µM (active) |  | 
13 | CCNC(=O)/C=C/c1cccc(Br)c1 | inactive |  | inactive | inactive | inactive | inactive | inactive | inactive | inactive | inactive
14 | CCCCCCCCCCCCOCCOCCOCCOCCOCCOCCOCCOCCOCCO | inactive |  | 12.6 µM (active) |  | inactive |  |  |  | inactive | 
15 | COc1cc(O)c(C(=O)c2ccccc2)cc1S(=O)(=O)O | inactive |  | inactive |  | inactive |  | 3.55 µM (active) |  | inactive | 
16 | CN1CCN(CCC(=O)N2c3ccccc3Sc3ccc(C(F)(F)F)cc32)CC1 | inactive | 8.49 µM (active) |  |  | inactive | inactive | 7.08 µM (active) | 8.49 µM (active) |  | 
17 | CN1CCN(C2=Nc3cc(F)ccc3Cc3ccccc32)CC1 | inactive |  | 14.1 µM (active) | inactive | inactive | inactive |  |  | inactive | 
18 | CN1CCC[C@@H]1CCO[C@](C)(c1ccccc1)c1ccc(Cl)cc1 | inactive |  |  | inactive | inactive | inactive | 10 µM (active) | 6.75 µM (active) | inactive | 

Row | Compound | Potency (DFO2036) | Potency (DIV14) | Potency (Dd2) | Potency (ECU) | Potency (FAB9) | Potency (HB3) | Potency (ICS) | Potency (DIV17) | Potency (DIV30) | Potency (GB4)
19 | CCOc1ccccc1OCCN[C@H](C)Cc1ccc(OC)c(S(N)(=O)=O)c1 | inactive | inactive | inactive | inactive | inactive | inactive | inactive |  | inactive | 
20 | CCC(CC)(CC(=O)Nc1cccc(/C=C/c2nc(C3CCC3)cs2)c1)C(=O)O | inactive | inactive | inactive | inactive | inactive | inactive |  |  | inactive | inactive
21 | COc1cc(NS(=O)(=O)c2ccc(N)cc2)ncn1 | inactive | inactive | inactive | inactive | inactive | inactive | inactive |  | inactive | inactive
22 | OC[C@H]1O[C@@H]2O[C@H]3[C@H](O)[C@@H](O)[C@@H](O[C@H]4[C@H](O)[C@@H](O)[C@@H](O[C@H]5[C@H](O)[C@@H](O)[C@@H](O[C@H]6[C@H](O)[C@@H](O)[C@@H](O[C@H]7[C@H](O)[C@@H](O)[C@@H](O[C@H]8[C@H](O)[C@@H](O)[C@@H](O[C@H]1[C@H](O)[C@H]2O)O[C@@H]8CO)O[C@@H]7CO)O[C@@H]6CO)O[C@@H]5CO)O[C@@H]4CO)O[C@@H]3CO | inactive | inactive | inactive | inactive | inactive | inactive | inactive |  | inactive | inactive
23 | CC1(COc2ccc(CC3SC(=O)NC3=O)cc2)CCCCC1 (stereo unspecified) | inactive | inactive | inactive | inactive | inactive | inactive | inactive |  | inactive | inactive
24 | C#C[C@]1(OC(C)=O)CC[C@H]2[C@@H]3CCC4=C/C(=N/O)CC[C@@H]4[C@H]3CC[C@@]21CC | inactive |  | inactive | inactive | inactive | inactive | inactive |  | inactive | inactive
25 | Cc1cc(-c2ccccc2)nnc1NCCN1CCOCC1 | inactive |  |  |  | inactive | inactive |  | 8.49 µM (active) |  | inactive
26 | O=C(c1ccc(F)cc1)C1CCN(CCn2c(=S)[nH]c3ccccc3c2=O)CC1 | 5.62 µM (active) |  | 11.2 µM (active) | 4.47 µM (active) |  | 11.2 µM (active) | 5.01 µM (active) | 13.5 µM (active) | 12 µM (active) | 12 µM (active)
27 | CCOC(=O)Nc1ccc2c(c1)N(C(=O)CCN1CCOCC1)c1ccccc1S2 | inactive | inactive | inactive | inactive | inactive | inactive | inactive |  | inactive | inactive
28 | COc1ccc(C(Cl)=C(c2ccc(OC)cc2)c2ccc(OC)cc2)cc1 | 17.8 µM (active) |  |  | 2.24 µM (active) |  |  |  | inactive | inactive | inactive
29 | OCCOCCN1CCN(C2=Nc3ccccc3Sc3ccccc32)CC1 | inactive |  |  | inactive | inactive | inactive |  | inactive | inactive | inactive
30 | Cc1ccc2c(Br)cc(Br)c(O)c2n1 | 10 µM (active) |  | 11.2 µM (active) |  |  |  | 11.2 µM (active) |  | 16.9 µM (active) | 
31 | CCNC(=O)NCc1cccc(Cl)c1 | inactive | inactive | inactive | inactive | inactive | inactive |  |  | inactive | inactive
32 | CC(C)Nc1cccnc1N1CCN(C(=O)c2cc3cc(NS(C)(=O)=O)ccc3[nH]2)CC1 | inactive | 0.379 µM (active) |  | inactive | inactive | inactive | 7.94 µM (active) | 1.07 µM (active) |  | inactive
33 | O=[N+]([O-])c1cccc(S(=O)(=O)NCCNS(=O)(=O)c2cccc([N+](=O)[O-])c2)c1 | inactive |  | inactive |  | inactive | inactive |  |  | inactive | 
34 | C/C=C/c1ccc(O)c(OC)c1 | inactive |  | inactive | inactive | inactive | inactive |  | inactive |  | inactive
35 | CCCCC(CC)COC(=O)c1ccc(N(C)C)cc1 (stereo unspecified) | inactive |  | inactive | inactive | inactive | inactive | inactive | inactive | inactive | inactive
